Bioassay records: PubChem BioAssay, Small Molecule Screening Facility, UW Madison
RMI FANCM FP – inhibitors of human RMI core complex binding to FANCM MM2; Fluorescence polarization, RMI core complex with F-MM2 peptide; active compounds read low; FP signal (polarization) at 33 µM; 70,000 compounds, 0.58% hits; AID 1159607; in the data active = FP signal below about 40
* hit, by the source's call. Shown is part of a subset that was picked to be rich in hits.

SMILES	RMI FANCM FP
CCOC(=O)c1c(-c2ccccc2)oc2c1cc(OC(=O)c1cc(OC)cc(OC)c1)c1ccccc12	54
Cc1cc(C)n(C(=O)c2scc(-c3ccccc3)c2-n2cccc2)n1	67
COC(=O)c1sccc1OC(=O)c1cc2ccccc2oc1=O	62
N#Cc1c(-c2ccc3c(c2)OCO3)nc(N2CCCCC2)[nH]c1=O	23*
Cc1cc(C)c(S(=O)(=O)N2CCN(Cn3cnc4ccccc43)CC2)c(C)c1	68
COC(=O)C1=C(C)NC(C)=C(C(=O)OC(C)C)C1c1cccc2nonc12 (stereo unspecified)	58
CCOc1cc(C2C(C#N)=C(N)Oc3cc(C)oc(=O)c32)ccc1OCc1ccccc1 (stereo unspecified)	52
CCCOc1ccc(-c2cc(C(=O)N=Nc3c(O)[nH]c4ccccc34)[nH]n2)cc1	58
Nc1ccc(C(=O)O)c2c(C(=O)O)cccc12	19*
Cc1cc(=S)nc(-c2ccccn2)[nH]1	55
O=C(c1csc(Nc2ccccc2)n1)N1CCCC1	64
O=S(=O)(N=Cc1cc(Br)ccc1O)c1ccccc1	21*
COc1ccc(-c2c(C#N)c(SCC(=O)c3ccc4c(c3)OCCO4)nc3c2C(=O)CC(C)(C)C3)cc1	164
CCOC(=O)c1ccccc1NC(=O)CSc1nc2cc(-c3ccccc3)sc2c(=O)n1C	52
COc1ccc(C(=O)CSc2ccc(NC(=O)C(C)C)nn2)cc1	68
O=C(Nc1ccc(S(=O)(=O)N2CCOCC2)cc1)c1ccc(Cl)cc1	55
